Screening results deposited in PubChem by National Center for Advancing Translational Sciences (NCATS).
VACV Venus inh: qHTS for Stage-Specific Inhibitors of Vaccinia Orthopoxvirus: Venus Reporter Primary qHTS; Vaccinia virus Venus reporter expression, fluorescence; Potency, µM (doses to about 36.5 µM), for inactives: at the highest dose activity change, negative = inhibition, hits mostly inhibitors; 330,000 tested, 0.46% active; calls by dose curve; tested in A549 cells; also: potency is read from the fitted curve at half-maximal effect; nearly all actives have a fitted effect of over 30% in size
Vaccinia mCherry: qHTS for Stage-Specific Inhibitors of Vaccinia Orthopoxvirus: mCherry Reporter Primary qHTS; Vaccinia virus mCherry reporter infection, fluorescence; Potency, µM (top dose mostly 36.5 µM), for inactives: at the top dose activity change, negative = inhibition, actives largely listed as inhibitors; 310,000 tested, 0.63% active; AID 720579, 2013; calls by dose curve; tested in A549 cells; also: potency is read from the fitted curve at half-maximal effect; nearly all actives have a fitted effect of over 35% in size
HCMV antiviral: qHTS Assay for inhibitors of the human cytomegalovirus (HCMV) | HFF cells, HCMV-luciferase reporter, 72 h; hits give low values | activity change, negative = inhibition, % at 57.5 µM | 410,000 tested, 4.5% active | AID 1259415, 2018; in the data active = activity change below about -60%; inconclusive = no clear call, values can overlap the other calls; inactive = above about -39%
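Inhibition of viral replication was scored as loss of reporter luminescence in HFFs infected with HCMV-luciferase (MOI 1 PFU/cell) for 72 h; compounds tested at 2 doses, normalized to buffer and Salinomycin controls.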
TbPYK inhibitor: qHTS of Trypanosoma Brucei Inhibitors; TbPYK enzyme, Kinase-Glo Plus ATP luminescence, 45 min; Potency, µM (top dose mostly 76.8 µM), for the others: top-dose activity, negative = inhibition, actives largely listed as inhibitors; 410,000 tested, 0.12% active; also: potency is read from the fitted curve at half-maximal effect; nearly all actives have a fitted effect of over 50% in size
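Quantitative HTS: titrated library compounds versus trypanosomal pyruvate kinase in TEA buffer (pH 7.2) containing KCl, MgCl2, BSA and Tween-20. Reactions were initiated with ADP, 130 uM final. Kinase-Glo Plus luminescence was read after 45 min at RT.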
LmPK inhibitor: qHTS Assay for Inhibitors of Leishmania Mexicana Pyruvate Kinase (LmPK); Q27686; purified LmPK, Kinase-Glo ATP luminescence, 1 h; Potency, µM (top dose mostly 57.5 µM), inactives show top-dose activity change, negative = inhibition, actives largely listed as inhibitors; 290,000 tested, 0.37% active; also: potency is read from the fitted curve at half-maximal effect
Target sequence (Q27686 whole entry, looked up): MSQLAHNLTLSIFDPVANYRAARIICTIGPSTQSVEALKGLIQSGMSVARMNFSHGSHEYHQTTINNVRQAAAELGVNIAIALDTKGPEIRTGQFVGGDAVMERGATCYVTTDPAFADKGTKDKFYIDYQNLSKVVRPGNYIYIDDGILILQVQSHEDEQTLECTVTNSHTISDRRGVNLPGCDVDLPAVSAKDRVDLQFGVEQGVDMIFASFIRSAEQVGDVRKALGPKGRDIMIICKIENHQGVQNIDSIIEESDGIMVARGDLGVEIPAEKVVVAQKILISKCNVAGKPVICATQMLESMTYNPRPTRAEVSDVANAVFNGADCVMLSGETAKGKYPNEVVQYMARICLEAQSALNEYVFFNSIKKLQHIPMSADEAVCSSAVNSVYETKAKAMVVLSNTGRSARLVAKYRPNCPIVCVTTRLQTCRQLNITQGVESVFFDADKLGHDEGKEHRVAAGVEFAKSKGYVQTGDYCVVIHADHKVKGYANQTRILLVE
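Pyruvate kinase activity monitored as ATP production (luciferase luminescence). Conditions: 0.1 nM enzyme, 0.5 mM PEP, 0.1 mM ADP, 1 h, RT; normalized against uninhibited and no-enzyme wells.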
* hit, by the source's call; [ ] = remark or other dose. The list is not random: actives were taken first. Their share in the collection is about 5%. Unless noted, calls follow the shape of the dose curve; as a rule, active = well fitted curve in the direction sought with a large enough effect; inconclusive = small, poorly fitted or top-dose-only effect, or another doubt; inactive = no such curve, though single readings can be large; an effect the other way counts as inactive or inconclusive. % is scaled to controls: 0 for no effect and ±100 for the full control effect.

For Cn1nnnc1SCCNCc1cc(Br)ccc1OCc1ccccc1Cl the results were VACV Venus inh -28.0%, Vaccinia mCherry -23.8%, HCMV antiviral -68.7* and TbPYK inhibitor 0.1%.
COC(=O)C1=C(C(=O)OC)[C@@H]2N(C)c3ccccc3[C@@]23C[C@@H](C(=O)OC)N(S(=O)(=O)c2ccc(OC)cc2)C3=N1 was read as LmPK inhibitor 4.6%[11.5 µM].
`CC(C)NC(=O)C1(C)CCCN1Cc1ccccc1` (stereo not given) gave VACV Venus inh 3.2%, Vaccinia mCherry inactive, HCMV antiviral -1.5 and TbPYK inhibitor -2.3%.
Cc1cc(Nc2ccc(C(C)C)cc2)nc(-n2nc(C)cc2C)n1 was read as VACV Venus inh -9.6%[7.34 µM], Vaccinia mCherry -9.2%[7.34 µM], HCMV antiviral -91.5* and TbPYK inhibitor 6.2%.
`Cn1c(CNc2cccc(C(F)(F)F)c2)n[nH]c1=S` gave HCMV antiviral -0.5, TbPYK inhibitor inconclusive and LmPK inhibitor -6.5%.
Screening COc1ccc(F)cc1S(=O)(=O)Nc1ccc2c(c1)CCCN2C(=O)c1cccs1 returned VACV Venus inh -12.8%, Vaccinia mCherry -10.0%, HCMV antiviral -74.8* and TbPYK inhibitor 2.3%.
Screening Cc1cc(C)n(-c2ccc(C(=O)N3CCN(S(=O)(=O)c4cccc(Br)c4)CC3)cc2)n1 returned HCMV antiviral -64.2* and TbPYK inhibitor -3.9%.
`CN(C(=S)Oc1ccc(C(=O)Nc2ccccc2)cc1)c1ccccc1` gave VACV Venus inh -3.8%, Vaccinia mCherry inactive, HCMV antiviral -67.2*, TbPYK inhibitor -2.8% and LmPK inhibitor -3.4%.
For Cc1cc(Cl)ccc1NC(=O)CN1C(=O)NC2(CCCc3ccccc32)C1=O (stereo not given) the results were VACV Venus inh -13.2%, Vaccinia mCherry -23.4%, HCMV antiviral 47.2 and TbPYK inhibitor -6.1%.
For C=CCn1c(CSc2ccc(C)cc2)n[nH]c1=S the results were HCMV antiviral -34.5, TbPYK inhibitor 3.98µM* and LmPK inhibitor -12.9%.
For COc1ccc2c(c1)C(c1ccc(N(CCCl)CCCl)cc1)=NCC2 the results were VACV Venus inh -1.3%, Vaccinia mCherry inactive, HCMV antiviral inconclusive and TbPYK inhibitor -15.7%.
O=C(CCOc1ccccc1)OCC(=O)c1cc2ccccc2o1 was read as VACV Venus inh -2.4%, HCMV antiviral 125.0, TbPYK inhibitor -5.8% and LmPK inhibitor -2.0%.
COc1ccc(CN=C(N)N=C(N)N)cc1Cl was read as VACV Venus inh -24.9%, Vaccinia mCherry -24.6%, HCMV antiviral inconclusive, TbPYK inhibitor 1.8% and LmPK inhibitor -1.4%.
For COCCNC(=O)C1CCCN(C(=O)c2ccc3c(c2)C(C)(C)CCC3(C)C)CC1 (stereo not given) the results were VACV Venus inh -11.9%, Vaccinia mCherry inactive, HCMV antiviral 23.6 and TbPYK inhibitor 0.3%.
For C=CCN(c1nc(C)c(Br)c(OC)n1)S(=O)(=O)c1ccc(C)cc1 the results were HCMV antiviral -17.1, TbPYK inhibitor -0.1% and LmPK inhibitor 3.5%.
`COc1ccc(CSc2nc3ccccc3c(=O)n2CCCN2CCOCC2)cc1F` gave VACV Venus inh -9.6%, Vaccinia mCherry inactive, HCMV antiviral 40.4, TbPYK inhibitor 0.4% and LmPK inhibitor -2.0%.
Cc1ccc(NC(=O)c2ccc(Cl)c(S(=O)(=O)N3CCc4ccccc43)c2)nc1 was read as VACV Venus inh -22.1%, Vaccinia mCherry -7.8%, HCMV antiviral -78.8* and TbPYK inhibitor 2.9%.
For COC(=O)c1c(NC(=O)COC(=O)[C@@H](NS(=O)(=O)c2ccc(C)cc2)C(C)C)sc2c1CCC2 the results were VACV Venus inh -12.2%, Vaccinia mCherry -20.6%, HCMV antiviral 47.4, TbPYK inhibitor -1.9% and LmPK inhibitor -0.8%.
COc1cccc(NC(=O)CN(C)C(=O)c2cc3c(s2)CCCCC3)c1 was read as HCMV antiviral 0.0 and TbPYK inhibitor 2.6%.
